Data: PubChem BioAssay (Tox21)
Records with an inconclusive call do not appear. Calls of active or inactive are those of the source. Unless noted, calls come from the whole dose curve.

Experiments:
[1] = Nuclear factor erythroid 2-related factor 2/antioxidant responsive element (Nrf2/ARE) small molecule agonists: qHTS cell viability counter screen in human keratinocytes (AID 1919968; active = well fitted curve in the direction sought with a large enough effect in the repeat runs; an effect the other way counts as inactive or inconclusive; note: nearly all actives have a fitted effect of over 55% in size)
How it was run: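 Cytotoxicity was multiplexed with the Nrf2/ARE luciferase assay in the same wells. Stably transfected HaCaT keratinocytes were treated with test compounds for 23 h at 37 C. Cell viability was then measured by CellTiter-Fluor fluorescence.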

[2] = biological target: Gonadotropin-releasing hormone receptor (Homo sapiens) (UniProt P30968); assay: Human gonadotropin-releasing hormone receptor (GnRHR) small molecule agonists, calcium flux assay in GnRHR-HEK293 cells (AID 1920063); note: nearly all actives have a fitted effect of over 35% in size
Sequence of Gonadotropin-releasing hormone receptor (Homo sapiens) (P30968 whole entry, looked up): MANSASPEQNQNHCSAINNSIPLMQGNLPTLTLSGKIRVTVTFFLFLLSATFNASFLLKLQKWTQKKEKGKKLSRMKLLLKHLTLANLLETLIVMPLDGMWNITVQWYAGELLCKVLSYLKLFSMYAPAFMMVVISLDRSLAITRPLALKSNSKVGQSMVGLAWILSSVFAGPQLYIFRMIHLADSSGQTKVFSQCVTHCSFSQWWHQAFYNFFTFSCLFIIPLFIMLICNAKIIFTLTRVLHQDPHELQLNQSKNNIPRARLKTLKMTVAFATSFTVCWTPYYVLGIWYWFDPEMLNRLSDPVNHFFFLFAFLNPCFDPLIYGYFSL
How it was run: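 Agonist activity was measured as intracellular calcium flux in HEK293 cells engineered to stably express human GnRHR. After dye loading for 1 hour at 37 C, compounds in DMSO were added and fluorescence was followed for 3 minutes.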

[3] = biological target: KiSS-1 receptor (Homo sapiens) (UniProt Q969F8); assay: Human kisspeptin (KISS1R) small molecule agonists, calcium flux assay in KISS1R-HEK293 cells (AID 1920064; active = well fitted curve in the direction sought with a large enough effect in the repeat runs; an effect the other way counts as inactive or inconclusive)
Sequence of KiSS-1 receptor (Homo sapiens) (Q969F8 whole entry, looked up): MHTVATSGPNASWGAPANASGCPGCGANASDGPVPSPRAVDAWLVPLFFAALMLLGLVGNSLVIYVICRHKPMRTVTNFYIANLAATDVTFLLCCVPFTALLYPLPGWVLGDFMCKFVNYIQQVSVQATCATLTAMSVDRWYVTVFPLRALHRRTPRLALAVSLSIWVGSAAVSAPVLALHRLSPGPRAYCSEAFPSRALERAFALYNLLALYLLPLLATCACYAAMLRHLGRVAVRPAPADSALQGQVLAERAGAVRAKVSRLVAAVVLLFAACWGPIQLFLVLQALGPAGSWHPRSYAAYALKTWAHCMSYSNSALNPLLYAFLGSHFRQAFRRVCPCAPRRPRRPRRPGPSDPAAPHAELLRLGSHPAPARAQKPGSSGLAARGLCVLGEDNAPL
How it was run: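 Agonist activity is monitored as intracellular calcium rise in engineered HEK293 cells carrying human KISS1R. Cells are dye-loaded for 1 h at 37 C before compound addition, and fluorescence is recorded for 3 min.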

[4] = G protein-coupled receptor (GPCR) small molecule agonists, calcium flux assay: HEK293 wild type cell line counter screen (AID 1920065)
How it was run: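 Seed cells, incubate 18 h (37 C, 5% CO2); add calcium dye, 1 h at 37 C; pin-transfer compounds, ATP control or DMSO; read fluorescence 480/540 nm each second for 3 min.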

[5] = p53 small molecule agonists, cell-based qHTS assay with rat liver microsomes (AID 1963578)
How it was run: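 Agonist mode in p53RE-bla reporter cells, with compounds co-incubated 16 h at 37 C alongside 0.5 mg/mL rat liver microsomes and 0.5 mg/mL NADPH (final), followed by a 2 h LiveBLAzer detection step.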

[6] = p53 small molecule agonists, cell-based qHTS assay with rat liver microsomes: qHTS cell viability counter screen (AID 1963580); note: nearly all actives have a fitted effect of over 45% in size
How it was run: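 Rat liver microsome (0.5 mg/mL final) and NADPH (0.5 mg/mL final) co-incubation with compounds for 16 h at 37 C on HCT-116 p53RE-bla cells; cytotoxicity taken from intracellular ATP luminescence.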

[7] = biological target: 5-hydroxytryptamine receptor 2A (Homo sapiens) (UniProt P28223); assay: 5-hydroxytryptamine receptor 2A (HTR2A) small molecule agonists, cell-based qHTS assay (AID 1963587); note: nearly all actives have a fitted effect of over 30% in size
Sequence of 5-hydroxytryptamine receptor 2A (Homo sapiens) (P28223 whole entry, looked up): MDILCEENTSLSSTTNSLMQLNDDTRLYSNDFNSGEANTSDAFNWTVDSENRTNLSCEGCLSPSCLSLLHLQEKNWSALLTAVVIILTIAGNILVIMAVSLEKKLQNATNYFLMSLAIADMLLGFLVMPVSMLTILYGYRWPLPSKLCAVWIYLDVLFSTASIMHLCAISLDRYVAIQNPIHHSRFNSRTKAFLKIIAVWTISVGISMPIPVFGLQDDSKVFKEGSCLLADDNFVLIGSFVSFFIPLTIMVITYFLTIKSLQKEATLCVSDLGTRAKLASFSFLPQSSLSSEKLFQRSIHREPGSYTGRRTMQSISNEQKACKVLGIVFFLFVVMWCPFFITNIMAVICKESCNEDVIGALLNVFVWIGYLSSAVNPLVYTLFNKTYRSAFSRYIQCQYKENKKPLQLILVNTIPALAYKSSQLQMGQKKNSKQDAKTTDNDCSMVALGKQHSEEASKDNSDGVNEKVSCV
How it was run: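 Kinetic calcium-flux fluorescence (2 min, 1 sec intervals) after compound addition in agonist mode. HTR2A-CHO cells were cultured 18 h, then dye-loaded 1 h at 37 C.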

[8] = biological target: Muscarinic acetylcholine receptor M1 (Homo sapiens) (UniProt P11229); assay: Cholinergic receptor muscarinic 1 (CHRM1) small molecule antagonists, cell-based qHTS assay (AID 1963588); note: nearly all actives have a fitted effect of over 40% in size
Sequence of Muscarinic acetylcholine receptor M1 (Homo sapiens) (P11229 whole entry, looked up): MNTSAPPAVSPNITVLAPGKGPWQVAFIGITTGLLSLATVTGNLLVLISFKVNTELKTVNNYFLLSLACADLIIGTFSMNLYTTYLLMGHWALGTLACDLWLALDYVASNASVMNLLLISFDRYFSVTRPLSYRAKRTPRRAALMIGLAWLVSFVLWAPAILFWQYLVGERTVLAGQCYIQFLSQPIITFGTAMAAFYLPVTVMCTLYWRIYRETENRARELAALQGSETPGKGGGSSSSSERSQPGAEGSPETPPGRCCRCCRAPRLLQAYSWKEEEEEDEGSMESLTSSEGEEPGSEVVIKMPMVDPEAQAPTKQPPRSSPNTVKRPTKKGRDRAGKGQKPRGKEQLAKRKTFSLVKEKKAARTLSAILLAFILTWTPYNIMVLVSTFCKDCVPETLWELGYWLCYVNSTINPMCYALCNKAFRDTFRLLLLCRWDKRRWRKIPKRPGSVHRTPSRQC
How it was run: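 Compounds were tested at 15 concentrations in three independent runs. Dye-loaded CHRM1-CHO cells were exposed 5 min at room temperature before stimulation by acetylcholine added at 50nM. Intracellular calcium was read kinetically on FDSS for 3 min.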

[9] = biological target: Muscarinic acetylcholine receptor M1 (Homo sapiens) (UniProt P11229); assay: Cholinergic receptor muscarinic 1 (CHRM1) small molecule agonists, cell-based qHTS assay (AID 1963589); note: nearly all actives have a fitted effect of over 35% in size
How it was run: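 Cells were plated and incubated 18 h at 37 C/5% CO2, loaded with calcium dye for 1 h at 37 C, then treated with compounds in DMSO. Fluorescence was recorded kinetically at 1 sec intervals.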

[10] = cAMP Responsive Elements (CRE) small molecule agonists, cell-based qHTS assay (AID 1963590)
How it was run: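 Cells carrying a CRE-driven beta-lactamase reporter (HEK 293T) are seeded, incubated overnight (18 h), and treated with test compounds for 3 h at 37 C; reporter activity is then detected with a FRET substrate after 2 h at room temperature.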

[11] = biological target: Beta-2 adrenergic receptor (Homo sapiens) (UniProt P07550); assay: Adrenergic beta2 receptor (ADRB2) small molecule antagonists, cell-based qHTS assay (AID 1963592); note: series mostly up to about 92 µM; nearly all actives have a fitted effect of over 50% in size
Sequence of Beta-2 adrenergic receptor (Homo sapiens) (P07550 whole entry, looked up): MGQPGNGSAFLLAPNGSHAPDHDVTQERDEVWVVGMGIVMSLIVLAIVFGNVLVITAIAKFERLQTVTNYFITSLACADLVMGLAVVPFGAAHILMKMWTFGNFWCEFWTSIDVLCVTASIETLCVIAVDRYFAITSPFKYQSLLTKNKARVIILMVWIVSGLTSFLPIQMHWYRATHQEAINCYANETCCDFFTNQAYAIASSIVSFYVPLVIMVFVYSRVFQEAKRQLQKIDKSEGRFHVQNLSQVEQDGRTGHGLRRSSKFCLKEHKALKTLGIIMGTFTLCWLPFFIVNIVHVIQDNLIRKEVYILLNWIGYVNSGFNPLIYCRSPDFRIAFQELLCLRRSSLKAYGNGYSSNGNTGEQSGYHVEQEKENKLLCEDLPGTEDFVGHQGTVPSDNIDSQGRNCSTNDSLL
How it was run: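 Assay format: CHO-ADRB2 cells, 18-20hr seeding at 37C/5% CO2, then compound plus 1nM isoproterenol agonist mix for 0.5hr RT. Homogeneous time-resolved fluorescence cAMP detection after 1hr, expressed as 665/615 nm ratio.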

[12] = biological target: Beta-2 adrenergic receptor (Homo sapiens) (UniProt P07550); assay: Adrenergic beta2 receptor (ADRB2) small molecule agonists, cell-based qHTS assay (AID 1963593);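 note: CHO cells stably overexpressing human ADRB2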
How it was run: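 CHO cells stably over-expressing ADRB2 were plated overnight at 37C, then dosed with compounds plus a stimulation mix containing 100uM IBMX and 25uM Ro-20-1724 for 0.5hr at room temperature. cAMP was measured by HTRF competition, 1hr.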

[13] = biological target: D(2) dopamine receptor (Homo sapiens) (UniProt P14416); assay: Dopamine D2 receptor (DRD2) small molecule agonists, cell-based qHTS assay (AID 1963594); note: nearly all actives have a fitted effect of over 35% in size
Sequence of D(2) dopamine receptor (Homo sapiens) (P14416 whole entry, looked up): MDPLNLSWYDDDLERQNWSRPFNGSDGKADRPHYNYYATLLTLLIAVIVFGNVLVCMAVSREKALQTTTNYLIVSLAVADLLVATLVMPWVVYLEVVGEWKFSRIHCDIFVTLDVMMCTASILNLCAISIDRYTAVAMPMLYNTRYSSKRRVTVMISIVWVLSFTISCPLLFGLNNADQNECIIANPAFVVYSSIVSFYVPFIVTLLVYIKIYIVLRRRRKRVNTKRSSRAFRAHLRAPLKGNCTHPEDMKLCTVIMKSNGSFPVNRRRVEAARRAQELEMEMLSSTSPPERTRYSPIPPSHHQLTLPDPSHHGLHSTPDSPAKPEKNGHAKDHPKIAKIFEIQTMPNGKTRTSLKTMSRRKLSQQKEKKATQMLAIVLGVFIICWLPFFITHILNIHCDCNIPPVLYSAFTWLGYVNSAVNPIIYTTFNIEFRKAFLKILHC
How it was run: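 cAMP accumulation in DRD2-HEK293 cells measured by HTRF after 1 h detection; compounds added 10 min before NKH477 (200nM […]) forskolin-analogue stimulation, 30 min at room temperature, with Ro20-1724 present at 0.1 mM final.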

[14] = biological target: D(2) dopamine receptor (Homo sapiens) (UniProt P14416); assay: Dopamine D2 receptor (DRD2) small molecule antagonists, cell-based qHTS assay (AID 1963595; active = well fitted inhibition curve with a large enough effect in the signal ratio in the repeat runs, with a control signal flat; the % refers to the signal ratio)
How it was run: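 Antagonist mode in DRD2-HEK293 cells: after compound addition with 0.1 mM Ro20-1724, cells received quinpirole (12 nM) and NKH477 (200 nM) for 30 min at room temperature; HTRF cAMP read after 1 h detection.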

[15] = p53 small molecule agonists, cell-based qHTS assay with human liver microsomes: qHTS cell viability counter screen (AID 1963579); note: nearly all actives have a fitted effect of over 45% in size
How it was run: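 Metabolically activated exposure: compounds, human liver microsomes and NADPH (0.5 mg/mL final apiece) were added to p53RE-bla cells seeded 5 h earlier, left 16 h at 37 C, and then assessed for viability by CellTiter-Glo luminescence.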

[16] = p53 small molecule agonists, cell-based qHTS assay: qHTS cell viability counter screen (AID 1963581); note: nearly all actives have a fitted effect of over 45% in size
How it was run: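 Viability was counter-screened in parallel with the p53 agonist reporter by measuring intracellular ATP luminescence in the same HCT-116 p53RE-bla wells after 16 h compound treatment at 37 C.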

[17] = biological target: 5-hydroxytryptamine receptor 2A (Homo sapiens) (UniProt P28223); assay: 5-hydroxytryptamine receptor 2A (HTR2A) small molecule antagonists, cell-based qHTS assay (AID 1963586); note: nearly all actives have a fitted effect of over 45% in size
How it was run: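 CHO cells stably expressing human HTR2A were plated for 18 h at 37 C, then loaded with calcium dye for 1 h. Compounds were preincubated 5 min at room temperature before DOI (4 nM solution) was added. Kinetic fluorescence was read for 3 min.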

[18] = cAMP Responsive Elements (CRE) small molecule antagonists, cell-based qHTS assay (AID 1963591; active = well fitted inhibition curve with a large enough effect in the signal ratio in the repeat runs, not every such curve was filed as active; the % refers to the signal ratio)
How it was run: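 Cells (CRE-bla HEK 293T, DMEM with 10% dialyzed FBS and 25 mM HEPES) are seeded and incubated 18 h. Compounds are added with NKH477 agonist at 0.25 uM final for 3 h, then FRET substrate for 2 h.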

[19] = p53 small molecule agonists, cell-based qHTS assay (AID 1963582; active = well fitted activation curve with a large enough effect in the signal ratio in the repeat runs, not every such curve was filed as active; the % refers to the signal ratio)
How it was run: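 Cells carrying a p53-responsive bla reporter are treated with test compounds for 16 h at 37 C; beta-lactamase activity is then detected with LiveBLAzer B/G FRET substrate after 2 h at room temperature.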

Measured: Potency

Nc1ccc(Cl)cc1C(=O)c1ccccc1F
not listed: [15] | [16] | [17] | [18] | [19]
inactive: all other assays above

CNC(=O)Oc1cccc(C(C)C)c1
not listed: [5] | [8] | [19]
inactive: all other assays above

O=C=Nc1ccc(Cl)cc1
not listed: [15] | [16]
inactive: all other assays above

CC(Cc1ccccc1)NCc1ccccc1Cl (stereo not drawn)
not listed: [11] | [12] | [14]
inactive: all other assays above
